Among the data in PubChem BioAssay AID651582 (Sanford-Burnham Center for Chemical Genomics, 2012) are DAPI nuclei signal change (viability), lower = more cytotoxic and inhibition values, retold here.

Each structure is given as a SMILES string. “And” between values parts separate entries of the source, which are not always exact repeats. Identical values can stand only once. In all, about 230,000 compounds went through this assay and about 1,500 (0.65%) were called active.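 The calls were made as follows: active = pattern-corrected inhibition of lipid staining of at least 50% with the nuclear-stain viability signal not falling by more than 50%; inactive = the rest, inconclusive results apart.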 For the sample, actives were picked, then their nearest neighbours and some compounds at random.

The experiment can be described thus: TAG lipid buildup reduction in H9c2 cells – cell-based, uHTS, fluorescence, primary screen (AID 651582).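 As to inhibition: 0% = DMSO wells and 100% = triacsin C control wells.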 Particulars: Nile Red lipid (TAG) fluorescence, at 12.5 µM, cells loaded with 200 µM oleic acid; DAPI nuclei signal change (viability), lower = more cytotoxic: measured here: DAPI nuclei count viability; inhibition: stronger effect = higher value.
Take `O=S(=O)(Cc1cc(Sc2ccccc2)nc(-c2ccccc2)n1)c1ccccc1`: the DAPI nuclei signal change (viability), lower = more cytotoxic came to -1.14% and the inhibition was 12.7% (inactive).
The like results for `O=C(Cn1cnc2c(OCc3ccccc3)ncnc21)NCCCn1ccnc1` were, in that order, 9.45% and -7.19% (inactive).
The like results for `CC(=O)CC(CC(=O)NC1CCCCC1)c1ccccc1` (stereo not drawn) were, in that order, 1.1% and 2.67% (inactive).
The like results for `Cc1ccc(Sc2cc(N3CCOCC3)nc(-c3ccccc3)n2)cc1` were, in that order, -0.706% and 55.1% (active).
Take `CN(CC(=O)Nc1c(Cl)cccc1Cl)C(=O)CC1OC(=O)c2ccccc21` (stereo not drawn): the DAPI nuclei signal change (viability), lower = more cytotoxic is -7% and the inhibition was 2.91% (inactive).
The like results for `CNC(=O)NC(=O)C(C)N1CCN(C/C=C/c2ccccc2)CC1` (stereo not drawn) were, in that order, 3.57% and 4.65% (inactive).
Turning to `CCN(C(=O)COC(=O)c1cc(S(=O)(=O)N2CCc3ccccc32)ccc1OC)C1CCS(=O)(=O)C1` (stereo not drawn), the DAPI nuclei signal change (viability), lower = more cytotoxic is -4.55% and the inhibition was 3.02% (inactive).
The like results for `CC(=O)Nc1ccc(C(=O)Nc2cc(S(=O)(=O)N3CCOCC3)ccc2N2CCOCC2)cc1` were, in that order, 4.58% and -8.64% (inactive).
The like results for `O=C(CSc1nc(Nc2ccccc2)nc(N2CCOCC2)n1)Nc1cc(Cl)ccc1O` were, in that order, -18.9% and 34.4% (inactive).
The like results for `O=C(NCc1nnnn1-c1ccc(Cl)cc1)c1ccc2c(c1)OCO2` were, in that order, 1.1% and -6.02% (inactive).
For the compound `O=C(COc1ccc(Br)cc1)OCC(=O)c1ccc[nH]1`, the DAPI nuclei signal change (viability), lower = more cytotoxic stood at 0.498% and the inhibition is -0.551% (inactive).
Take `CC(C)C(=O)N1CCN(c2nc(-c3ccccc3)c3c(c2C#N)CC(C)(C)OC3)CC1`: the DAPI nuclei signal change (viability), lower = more cytotoxic is 5.61% and the inhibition is 6.61% (inactive).
With `COc1ccc2sc(-c3ccc(S(C)(=O)=O)cc3)c(C#Cc3cncn3C)c2c1`, the DAPI nuclei signal change (viability), lower = more cytotoxic was 54.1% and the inhibition is 93.5% (active).
The like results for `O=C(C1Cc2ccccc2CN1C(=O)c1ccco1)N1CCN(c2ccccc2)CC1` (stereo not drawn) were, in that order, 0.303% and 25.4% (inactive).
The like results for `COC(C[C@@H](O)C[C@H](O)[C@H](C)OCc1ccccc1)OC` were, in that order, 5.91% and -1.79% (inactive).
The like results for `Cn1c(CCN2CCN(c3ccccn3)CC2)nc2cc(NS(=O)(=O)c3ccc(F)cc3)ccc21` were, in that order, 6.59% and -5.66% (inactive).
Consider `CCN1C(=O)/C(=C2/Sc3ccccc3N2CCCS(=O)(=O)O)SC1=S`, for which the DAPI nuclei signal change (viability), lower = more cytotoxic is 12.7% and -2.03%; the inhibition was -9.06% (inactive) and 5.16% (inactive).
Take `O=C1OCC2=C1C(c1ccc(Cl)cc1)c1cc3c(cc1O2)OCO3` (stereo not drawn): the DAPI nuclei signal change (viability), lower = more cytotoxic worked out at 6.8% and the inhibition is 11% (inactive).
The like results for `Cc1c(NS(=O)(=O)c2cccc(C(=O)Nc3ccc(SC(F)F)cc3)c2)c(=O)n(-c2ccccc2)n1C` were, in that order, -2.02% and -3.28% (inactive).
The like results for `Cc1cc(NC(=O)CSc2nc(C(C)C)nc3sc4c(c23)CCC(C)C4)no1` (stereo not drawn) were, in that order, 1.86% and 65.3% (active).
Consider `CC(C)n1cnc2c(Nc3cccc(Cl)c3)nc(N(CCO)CCCO)nc21`, for which the DAPI nuclei signal change (viability), lower = more cytotoxic was -20.3% and the inhibition is 56.1% (active).
The like results for `COc1ccc(OC)c2sc(NC(=O)C3COc4ccccc4O3)nc12` (stereo not drawn) were, in that order, -0.689% and -1.03% (inactive).
The like results for `NC(=O)c1ncn([C@@H]2O[C@H](CNCc3cnc(N4CCOCC4)s3)[C@@H](O)[C@H]2O)n1` were, in that order, -1.13% and 2.87% (inactive).
The like results for `O=C(CN1CCN(Cc2ccccc2)CC1)NC(c1ccccc1)c1ccccc1` were, in that order, 4.91% and -87.5% (inactive).
Turning to `COc1ccccc1NC1=NC2(CCCC2)N=C(N)N1`, the DAPI nuclei signal change (viability), lower = more cytotoxic was -8.79% and the inhibition was 8.65% (inactive).
In the case of `CCOC(=O)C1(C)CCCN(C(=O)c2cccc(Cl)c2)C1` (stereo not drawn), the DAPI nuclei signal change (viability), lower = more cytotoxic came to 4.05% and the inhibition is -18.8% (inactive).
The like results for `Cc1nnc(N/N=C/c2ccccn2)[nH]c1=O` were, in that order, -33.8% and 53.3% (active).
For the compound `Cc1ccccc1NC(=O)CSc1nc2ccc(Nc3nc(N4CCOCC4)nc(N4CCOCC4)n3)cc2s1`, the DAPI nuclei signal change (viability), lower = more cytotoxic worked out at -7.17% and the inhibition is 62.6% (active).
The like results for `Cc1nnc(N/N=C/c2cccs2)[nH]c1=O` were, in that order, 4.89% and 29.3% (inactive).
The like results for `CN(CC(=O)Nc1ccc(F)cc1)C(=O)c1ccc(-c2ccc(Cl)cc2)o1` were, in that order, 0.479% and -10.2% (inactive).
The like results for `O=[N+]([O-])c1ccc(C=NN=Cc2ccc([N+](=O)[O-])cc2)cc1` were, in that order, -4.6% and 6.59% (inactive).
Turning to `COc1ccc2sc(-c3ccc(N(C)C)cc3)c(-c3ccc4cc[nH]c4c3)c2c1`, the DAPI nuclei signal change (viability), lower = more cytotoxic is 224% and the inhibition is 24.3% (inactive).
The like results for `COc1ccc(Oc2c(Cl)cnn(-c3ccccc3)c2=O)cc1` were, in that order, 2.85% and -4.37% (inactive).
In the case of `O=C(Nc1ccc2oc(-c3ccc4ccccc4c3)nc2c1)c1cccs1`, the DAPI nuclei signal change (viability), lower = more cytotoxic is 21.1% and the inhibition was 33% (inactive).
The like results for `CCCOC(=O)c1[nH]c2c(c1C)C(=O)CC(c1cc(OC)c(OC)c(OC)c1)C2` (stereo not drawn) were, in that order, -10.1% and -26.3% (inactive).
The like results for `CC(=O)Nc1ccc2nc(NC(=O)CS(=O)(=O)c3ccc(F)cc3)sc2c1` were, in that order, -3.72% and -0.551% (inactive).
The like results for `C=CCNC(=S)N/N=C/c1ccc(C)s1` were, in that order, -18.5% and 56% (active).
Turning to `COc1ccc(-c2cc(-c3ccc(N)cc3)nc(N)c2C#N)cc1OC`, the DAPI nuclei signal change (viability), lower = more cytotoxic came to 172% and the inhibition is 21.5% (inactive).
For the compound `CC[C@]12c3[nH]c4ccc(OC)cc4c3CCN1C(=O)C(CC(=O)NCc1ccco1)C[C@@H]2C(=O)N1CCN(C(=O)C2CC2)CC1` (stereo partly drawn), the DAPI nuclei signal change (viability), lower = more cytotoxic was -9.73% and the inhibition was 7.93% (inactive).
The like results for `C=CC(=O)Nc1ccc(Nc2ccnc(Nc3ccc(N4CCN(C)CC4)cc3)n2)cc1` were, in that order, -47% and 88.2% (active).
The like results for `COc1ccc(N2CCN(Cc3cc(=O)oc4ccc5ccccc5c34)CC2)cc1` were, in that order, 4.7% and 7.86% (inactive).
The like results for `CCOc1ccc(CN2CCN(Cc3ccc4cc(F)ccc4n3)CC2CCO)cc1` (stereo not drawn) were, in that order, 1.54% and 7.07% (inactive).
`Cc1ccccc1-c1cc(C(=O)NCc2cccs2)n(CC2CC(c3cccnc3)=NO2)n1` (stereo not drawn): the DAPI nuclei signal change (viability), lower = more cytotoxic was -34.7% and the inhibition is -1.76% (inactive).
The like results for `CC1(C(=O)NCc2ccc(F)c(F)c2)Cc2c(-c3ccc4c(c3)OCO4)ccnc2O1` (stereo not drawn) were, in that order, -30.3% and 36.2% (inactive).
The like results for `Cc1ccc(OCC(=O)Nc2ccc(-c3nc4ncccc4o3)cc2)cc1` were, in that order, 18.7% and 14% (inactive).
The like results for `Cc1ccccc1OCC(=O)Nc1ccc(N2CCN(C(=O)C(C)C)CC2)c(Cl)c1` were, in that order, -3.43% and 53.8% (active).
On to `CN(Cc1c(F)cccc1Cl)C(=O)COC(=O)Cn1cnc2ccccc2c1=O`, for which the DAPI nuclei signal change (viability), lower = more cytotoxic turned out to be 0.959% and the inhibition was -10.1% (inactive).
The like results for `O=C(CCl)N(Cc1cccc([N+](=O)[O-])c1)c1cccc(Cl)c1` were, in that order, 0.0094% and 53.5% (active).
On to `COc1ccc(-c2ccc(CN3C(CC(C)C)C(=O)N(Cc4cn(CC5CCCCC5)nn4)CCS3(=O)=O)cc2)cn1` (stereo not drawn), for which the DAPI nuclei signal change (viability), lower = more cytotoxic came out at -15.9% and the inhibition was 31% (inactive).
The like results for `O=C(O)c1ccc(NN=CC2=C(N3CCOCC3)/C(=C/c3ccccc3)CC2)cc1` were, in that order, 1.8% and 2.29% (inactive).
The like results for `Cc1ccc(C)c(S(=O)(=O)N(C)c2ccc(OC(=O)C3CCN(C(=O)c4ccc(F)cc4)CC3)cc2)c1` were, in that order, 0.336% and -28% (inactive).
The like results for `COc1ccc2sc(-c3ccc(N(C)C)cc3)c(C#CCO)c2c1` were, in that order, 426% and 66.7% (active).
Consider `COc1ccc(NC(=O)c2cc(-c3ccc(C)cc3)on2)cc1`, for which the DAPI nuclei signal change (viability), lower = more cytotoxic is 4.01% and the inhibition was -3.75% (inactive).
The like results for `CCN(CC)CCC(c1cc(OC)c(OC)c(OC)c1)c1c(OC)cc(OC)c2c(-c3ccccc3)cc(=O)oc12` (stereo not drawn) were, in that order, -19.6% and 30.8% (inactive).
